# Source: PubChem
# In the library only some 19% were active in any assay of this set; here they are far more common.
# HT1080 IDH1KD tx: toxicity to HT-1080 IDH1 knockdown cells (counter line) | HT-1080 IDH1 knockdown viability, ATP luminescence, 48 h | Potency, µM (top dose mostly 46.1 µM), without a hit: at the top dose activity, negative = toxicity, most hits filed as cytotoxic | 360,000 tested, 2% active | AID 686971;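 also: potency is read from the fitted curve at half-maximal effect; 0% = DMSO wells and -100% = cell-free medium wells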
#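 Knockdown cells (IDH1KD HT-1080) received compounds 2 h after plating at 750 cells/well and were kept 48 h at 37 °C in 5% FBS RPMI. A CellTiter-Glo luminescence read gave % activity for curve fitting.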
# DT40 TDP1 no CPT: qHTS for Inhibitors of human tyrosyl-DNA phosphodiesterase 1 (TDP1): qHTS in cells in absence of CPT; DT40 Tdp1-/- hTDP1 cells, no CPT, ATP luminescence, 48 h; Potency, µM (doses to about 46.2 µM), for the others: top-dose activity change, negative = growth inhibition, hits mostly inhibitors; 420,000 tested, 15% active; also: potency is read from the fitted curve at half-maximal effect; nearly all actives have a fitted effect of over 55% in size
#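 Growth kinetics read by CellTiter-Glo luminescence after ≥48 hr at 37 °C. Cells: DT40 Tdp1-/- stably carrying human TDP1, 400 per well, compound exposure in the absence of CPT (DMSO vehicle).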
# DT40 TDP1 CPT: growth inhibition of DT40 Tdp1-/-;hTDP1 cells with camptothecin (screen for TDP1 inhibitors); AID 686979; 420,000 tested, 12% active; chicken DT40 Tdp1-/-;hTDP1 cells + 20 nM CPT, ATP luminescence, 48 h; Potency, µM (titrated, usually from 46.2 µM), inactives show at the top dose activity change, negative = growth inhibition, usual class: inhibitors; also: potency is read from the fitted curve at half-maximal effect; nearly all actives have a fitted effect of over 55% in size
#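 Cell growth measured by CellTiter-Glo luminescence after a minimum 48 h, 37 C compound exposure with 20 nM CPT in Tdp1-knockout DT40 cells stably expressing hTDP1, seeded 400/well; qHTS titration format.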
# HT1080NT lethal: kills 2HG-producing HT-1080-NT fibrosarcoma cells; HT-1080-NT fibrosarcoma viability, CellTiter-Glo ATP luminescence, 48 h; Potency, µM (doses to about 46.1 µM), for the others: at the highest dose activity, negative = less viability, hits mostly cytotoxic; 360,000 tested, 1.6% active;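 also: NT is the 2HG producing partner of a matched IDH1 knockdown line; potency is read from the fitted curve at half-maximal effect; 0% = DMSO-treated cells and -100% = media-only wells without cells; nearly all actives have a fitted effect of over 55% in size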
#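 Viability by CellTiter-Glo luminescence after 48 h compound exposure at 37C of HT-1080-NT cells (750/well, RPMI, 5% FBS). % activity scaled between DMSO wells and medium-only wells, then curve-fitted and categorized by curve class.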
# IL1B secr inh: inhibitors of inflammasome signaling (IL-1 beta secretion); THP-1 LPS/ATP IL-1B secretion, AlphaLISA, 16 h; active compounds read low; activity change, % at 57.5 µM; AID 743279; 360,000 tested, 4.7% active; in the data active = activity change below about -50%; inconclusive = mostly about -30% to -49%
#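 Secreted IL-1B measured by AlphaLISA bead assay after 16 h compound exposure of THP-1 cells; compounds (final up to 57.5 uM) added 1 h before LPS (250 ng/mL) and ATP (1.25 mM) stimulation; lower signal means less secretion.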
# Starred values were filed as active, the others as inactive; ? = inconclusive; . = not tested or not shown; [ ] = remark or other dose. Unless noted, calls follow the shape of the dose curve; as a rule, active = well fitted curve in the direction sought with a large enough effect; inconclusive = small, poorly fitted or top-dose-only effect, or another doubt; inactive = no such curve, though single readings can be large; an effect the other way counts as inactive or inconclusive. Unless noted, % is scaled to controls: 0 for no effect and ±100 for the full control effect.
SMILES,HT1080 IDH1KD tx,DT40 TDP1 no CPT,DT40 TDP1 CPT,HT1080NT lethal,IL1B secr inh
Cc1ccc(CNCC(O)(c2ccccc2)c2ccccc2)cc1,-11%,21µM*,?,-6%,-11
c1ccc(CN=C2NN=C(c3ccccc3)CS2)cc1,-9%,?,?,-11%,-67*
COc1ccc(C2CC(=O)c3cc(-c4nc(-c5ccc(Cl)cc5)cs4)c(=O)[nH]c3C2)cc1OC (configuration not stated),.,?,-27%,.,.
Cc1c(C(=O)N2CCN(c3ccccc3)CC2)oc2c(F)cccc12,1%,?,?,-2%,7
Cc1ccc(-c2c[n+](Cc3cccc(Cl)c3)c3n2CCC3)cc1,?,0.52µM*,0.92µM*,?,-81*
COC(=O)C1(C)NC(c2cccc(C)c2)C2C(=O)N(c3ccc(F)cc3)C(=O)C21 (configuration not stated),10%,28%,-10%,2%,14
CCOc1ccc(S(=O)(=O)N2CCCCC2)cc1NC(=O)C1=COCCO1,-3%,?,-30%,-2%,-23
COc1ccccc1Nc1nn2c(=O)c3ccc(C(=O)NCc4ccc(F)cc4)cc3nc2s1,.,2.3µM*,3.7µM*,.,.
CC(=O)Nc1cccc(-c2cn3ccccc3n2)c1,10%,9%,24%,12%,0
COc1ccc(NC(=O)c2cccc(NC(=O)C(C)C)c2)c([N+](=O)[O-])c1,-4%,16µM*,?,4%,1
COc1ccc(C(C)(O)c2nc(-c3ccc4c(c3)OCO4)cs2)cc1 (configuration not stated),?,?,?,-6%,42
CN(C)c1ccc(C(C(=O)NCC2CCCO2)N(C(=O)c2snc(C(N)=O)c2N)c2ccccc2)cc1 (configuration not stated),11%,?,?,11%,-3
COc1cc(CNC(=O)c2cnc(SC)nc2-c2ccccc2)cc(OC)c1OC,.,?,0%,.,.
COc1cccc(Nc2sc(C(=O)c3ccc(F)cc3)c(N)c2C(=O)NCc2ccc(C)cc2)c1,.,5.2µM*,4.1µM*,.,.
COc1ccc(NC(=O)c2cc(-c3ccncc3)nc3ccccc23)c(OC)c1,?,?,?,?,-20
O=C(NNC(=O)c1ccncc1)Nc1ccc(Cl)cc1,21%,-10%,-6%,1%,-19
O=C(Nc1cccc(NC(=O)c2nccc3ccccc23)c1)c1ccco1,0%,10µM*,?,1%,3
Cc1ccccc1C(=O)Nc1ccc(-c2nc3ccc(C(=O)c4ccccc4)cc3[nH]2)cc1,?,5.2µM*,9.2µM*,-22%,25
CCS(=O)(=O)c1oc(-c2ccc(F)cc2)nc1S(=O)(=O)c1ccccc1,.,0.58µM*,0.26µM*,.,.
Cc1nn(CC2CC2)c(=O)n1-c1ccc(F)cc1,2%,0%,3%,2%,3
COc1ccc(S(=O)(=O)N(CC(=O)Nc2ccc(OC)cc2OC)c2ccc(Cl)cc2)cc1,.,26µM*,23µM*,.,.
Cc1c(Cl)cccc1-n1c(SCC(=O)NCc2ccccc2)nc2n[nH]c(C)c2c1=N,.,12µM*,15µM*,.,.
Cc1noc(C)c1S(=O)(=O)N1CCCC(C(=O)NCc2ccccn2)C1 (configuration not stated),5%,1%,-2%,2%,-3
Cc1cc(Cl)ccc1OCCCC(=O)NCCN1C(=O)S/C(=C\c2cccnc2)C1=O,?,16µM*,?,-28%,-54*
Cn1c(CSCc2ccc(Cl)cc2)nnc1SCC(=O)Nc1nccs1,-10%,?,?,-14%,-2
